Here are results for three compounds from PubChem BioAssay (EPA / NIEHS).

A short description of experiment [1]: ATG_DR4_LXR_CIS: Attagene CIS-FACTORIAL HepG2 Assay for human Liver X Receptor (LXR), DR4 submotif (AID 2282929). The settings on record: HepG2 Attagene DR4 cis-reporter, mRNA transcription; AC50: actives raise or lower the signal unless noted; outcome: actives raise or lower the signal unless noted. Summed up: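 After transient transfection with multiplexed cis-promoter reporter units, HepG2 cells received test chemicals for 24 h. Reporter mRNA induction, detected by fluorescence after RT-PCR and capillary electrophoresis, was scored relative to DMSO.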

Experiment [2] concerns the target Aryl hydrocarbon receptor (Homo sapiens) (UniProt P35869). Description: ATG_Ahr_CIS: Attagene CIS-FACTORIAL HepG2 Assay for human Aryl Hydrocarbon Receptor (Ahr) (AID 2282930). The settings on record: HepG2 AhR cis-factorial reporter transcription; actives raise or lower the signal. Summed up:
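Reporter mRNA levels, quantified by RT-PCR and fluorescent capillary electrophoresis, reflect endogenous AhR transcriptional activity in HepG2 cells carrying transfected cis-promoter reporter constructs. Readout at 24 h post-dose; gain or loss fitted against DMSO baseline.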

Experiment [3] in a line: ATG_AP_1_CIS: Attagene CIS-FACTORIAL HepG2 Assay for human Activator Protein 1 (AP-1) (AID 2282931). Particulars: HepG2 Attagene cis-factorial AP-1 reporter mRNA; actives raise or lower the signal. A digest of the protocol:
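After 24 h incubation with test chemical, RNA from transfected HepG2 cells was reverse-transcribed, amplified, fluorescently labelled and digested before capillary electrophoresis. Reporters were driven by cis-regulatory promoters; activity fitted bidirectionally versus DMSO.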

The nature of experiment [4]: ATG_AP_2_CIS: Attagene CIS-FACTORIAL HepG2 Assay for human Activator Protein 2 (AP-2) (AID 2282932). The settings on record: HepG2 AP-2 cis-reporter, Attagene transcription factor profiling; AC50: actives raise or lower the signal unless noted; outcome: actives raise or lower the signal unless noted. Summed up:
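Transiently transfected HepG2 cells are exposed to chemical for 24 h. Reporter transcripts are then measured as fluorescence following RT-PCR and capillary separation, and gain- or loss-of-signal is fitted relative to DMSO.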

Experiment [5] in a line: ATG_BRE_CIS: Attagene CIS-FACTORIAL HepG2 Assay for human Bone Morphogenetic Protein (BMP) Response Element (BRE) (AID 2282933). The settings on record: HepG2 BMP response element reporter, Attagene transcription factor profiling; actives raise or lower the signal. A digest of the protocol:
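Endogenous transcription factor activity at a BMP response element was monitored in transfected HepG2 cells 24 h after dosing. Fluorescent RT-PCR products were resolved by capillary electrophoresis, and activity was fitted in both directions versus DMSO.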

Experiment [6] addresses Retinoic acid receptor alpha (Homo sapiens) (UniProt P10276). Briefly: ATG_DR5_RAR_CIS: Attagene CIS-FACTORIAL HepG2 Assay for human Retinoic Acid Receptor Alpha (RARE), DR5 submotif (AID 2282934). Particulars: HepG2 Attagene cis-factorial RARE DR5 reporter, mRNA; actives raise or lower the signal. Summed up:
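Reporter transcripts from a DR5-regulated unit, measured via RT-PCR plus capillary electrophoresis, reflect endogenous RAR activity in transiently transfected human HepG2 liver cells. Exposure lasted 24 h; gain or loss of signal scored against DMSO.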

The target in experiment [7] is Transcription factor E2F1 (Homo sapiens) (UniProt Q01094). Briefly: ATG_E2F_CIS: Attagene CIS-FACTORIAL HepG2 Assay for human E2F Transcription Factor 1 (AID 2282935). Particulars: HepG2 Attagene cis-reporter, E2F reporter RNA transcripts; actives raise or lower the signal. Summed up: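 Fluorescent RT-PCR products, digested with HpaI for 2 h at 37 C, are separated by capillary electrophoresis. Source RNA comes from transfected HepG2 cultures treated for 24 h.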
Transcription factor E2F1 (Homo sapiens), sequence (Q01094 whole entry, looked up): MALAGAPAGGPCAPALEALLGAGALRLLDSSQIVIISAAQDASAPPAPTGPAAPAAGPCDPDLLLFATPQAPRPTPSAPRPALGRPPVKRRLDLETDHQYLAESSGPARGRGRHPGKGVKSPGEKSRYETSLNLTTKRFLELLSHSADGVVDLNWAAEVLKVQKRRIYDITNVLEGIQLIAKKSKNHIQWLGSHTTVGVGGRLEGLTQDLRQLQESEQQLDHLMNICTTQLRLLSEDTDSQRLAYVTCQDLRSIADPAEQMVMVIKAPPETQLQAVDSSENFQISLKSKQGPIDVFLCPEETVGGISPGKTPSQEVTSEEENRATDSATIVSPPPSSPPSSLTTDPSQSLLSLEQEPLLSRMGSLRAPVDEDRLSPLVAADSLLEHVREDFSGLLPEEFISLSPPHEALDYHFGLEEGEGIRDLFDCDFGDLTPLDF

Experiment [8] can be described thus: ATG_E_Box_CIS: Attagene CIS-FACTORIAL HepG2 Assay for human Enhancer Box (E-box) (AID 2282936). The settings on record: HepG2 E-box cis-reporter transcription, actives raise or lower the signal. Summed up:
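Fluorescent reporter fragments separated by capillary electrophoresis gave the signal; mRNA came from HepG2 cells transfected with cis-element reporters and treated 24 h. Curves fitted bidirectionally relative to DMSO controls.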

Experiment [9] can be described thus: ATG_M_61_CIS: Attagene CIS-FACTORIAL HepG2 Assay for M61 Transcription Factor (Internal Marker) (AID 2282937). Particulars: HepG2 Attagene CIS-FACTORIAL M61 internal marker reporter; actives raise or lower the signal. A digest of the protocol:
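Using transiently transfected HepG2 liver cells, reporter transcript levels were assessed 24 h post-dosing by RT-PCR and capillary electrophoresis. Changes in either direction were fitted relative to DMSO controls.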

Experiment [10] is described as follows: ATG_EGR_CIS: Attagene CIS-FACTORIAL HepG2 Assay for human Early Growth Response 1 (EGR1) (AID 2282938). Particulars: HepG2 Attagene CIS-FACTORIAL EGR reporter mRNA; actives raise or lower the signal. Summed up:
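Fluorescent capillary-electrophoresis signal of reporter cDNA fragments serves as read-out. HepG2 cells bear transiently transfected cis-promoter reporter units and are exposed 24 h; gain- or loss-of-signal is fitted against DMSO.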

A short description of experiment [11]: ATG_M_19_CIS: Attagene CIS-FACTORIAL HepG2 Assay for M19 Transcription Factor (Internal Marker) (AID 2282939). Particulars: HepG2 Attagene CIS-FACTORIAL M19 internal marker reporter; actives raise or lower the signal. A digest of the protocol: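 Background-control endpoint from a multiplexed HepG2 reporter panel. Cells carrying cis-regulated reporter constructs are treated 24 h, then reporter transcripts are amplified, fluorescently labelled and sized by capillary electrophoresis. DMSO defines baseline.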

Experiment [12] can be described thus: ATG_ERE_CIS: Attagene CIS-FACTORIAL HepG2 Assay for Estrogen Response Element (ERE) (AID 2282940). Particulars: HepG2 ERE cis-reporter, Attagene RNA transcript; actives raise or lower the signal. A digest of the protocol: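 Cells used were human hepatoma HepG2, transfected with multiple reporter transcription units under cis-regulatory promoters. Reporter mRNA, read 24 h post-dosing via fluorescent RT-PCR products on capillary electrophoresis, was fitted bidirectionally relative to DMSO.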

Experiment [13] is described as follows: ATG_Ets_CIS: Attagene CIS-FACTORIAL HepG2 Assay for human Erythroblast Transformation Specific (ETS) (AID 2282941). The settings on record: HepG2 ETS cis-reporter transcription; AC50: actives raise or lower the signal unless noted; outcome: actives raise or lower the signal unless noted. Summed up: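 RT-PCR/capillary electrophoresis fluorescence read-out of reporter mRNA; HepG2 transient multi-reporter transfection; 24 h compound exposure; gain or loss of signal fitted bidirectionally relative to DMSO.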

Experiment [14] concerns the target Hepatocyte nuclear factor 3-beta (Homo sapiens) (UniProt Q9Y261). Description: ATG_FoxA2_CIS: Attagene CIS-FACTORIAL HepG2 Assay for human Forkhead box A2 (FOXA2) (AID 2282942). Particulars: HepG2 cis-reporter transcription factor activity, 24 h; actives raise or lower the signal. Summed up:
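Fluorescence signal of reporter cDNA fragments, separated by capillary electrophoresis, reflects endogenous transcription factor activity in transfected HepG2 after 24 h. Both increases and decreases fitted against DMSO.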

The nature of experiment [15]: ATG_FoxO_CIS: Attagene CIS-FACTORIAL HepG2 Assay for human Forkhead box O (FoxO) (AID 2282943). The settings on record: HepG2 Attagene cis-reporter, FoxO element, mRNA; actives raise or lower the signal. Summed up:
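Endogenous transcription factor activity read from multiplexed cis-promoter reporter transcripts in transiently transfected HepG2, 24 h after dosing. Reporter RNA measured via RT-PCR plus capillary electrophoresis of FAM-labeled products; gain or loss relative to DMSO.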

Experiment [16] can be described thus: ATG_GATA_CIS: Attagene CIS-FACTORIAL HepG2 Assay for human GATA Binding Protein (AID 2282944). Particulars: HepG2 GATA cis-element reporter, Attagene multiplex mRNA; actives raise or lower the signal. Summed up:
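Endogenous transcription factor activity was captured through cis-promoter-driven reporters in transfected HepG2 cells. After 24 h exposure, reporter transcripts were quantified by RT-PCR with fluorescent capillary electrophoresis, and responses fitted both directions against DMSO.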

Experiment [17] can be described thus: ATG_GLI_CIS: Attagene CIS-FACTORIAL HepG2 Assay for human Zinc Finger Protein GLI1 (AID 2282945). Particulars: HepG2, Attagene cis-factorial reporter mRNA, GLI element; actives raise or lower the signal. Summed up: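 Bidirectional curve fits relative to DMSO, using reporter mRNA levels from RT-PCR plus capillary electrophoresis. Cells were HepG2 transiently carrying cis-regulated reporter constructs, harvested 24 h after dosing.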

The target in experiment [18] is Bile acid receptor (Homo sapiens) (UniProt Q96RI1). Briefly: ATG_IR1_CIS: Attagene CIS-FACTORIAL HepG2 Assay for human Nuclear Receptor Subfamily 1 Group H Member 4 (NR1H4), IR1 submotif (AID 2282946). Particulars: IR1 reporter transcription, actives raise or lower the signal. A digest of the protocol:
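HepG2 cells transiently transfected with multiplexed cis-element reporter units read endogenous transcription factor activity. After 24 h compound exposure, reporter mRNA was quantified by RT-PCR, fluorescent labelling, HpaI digestion and capillary electrophoresis; bidirectional fitting versus DMSO baseline.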

Experiment [19] in a line: ATG_GRE_CIS: Attagene CIS-FACTORIAL HepG2 Assay for human Glucocorticoid Response Elements (GRE) (AID 2282947). The settings on record: HepG2 GRE cis-reporter, Attagene multiplex mRNA; AC50: actives raise or lower the signal unless noted; outcome: actives raise or lower the signal unless noted. A digest of the protocol:
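Multiplexed cis-reporter mRNA induction, HepG2, 24 h post-dose. RT-PCR, FAM-labelled, HpaI-digested amplicons by CE. Bidirectional fit vs DMSO.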

Experiment [20] can be described thus: ATG_ISRE_CIS: Attagene CIS-FACTORIAL HepG2 Assay for human Interferon Regulatory Factor 1 (IRF1) binding to an Interferon-Stimulated Response Element (ISRE) (AID 2282948). Particulars: HepG2 ISRE cis-reporter (Attagene), mRNA transcription readout; actives raise or lower the signal. Summed up: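 Read-out: fluorescent RT-PCR products resolved by capillary electrophoresis, reporting endogenous transcription factor activity via ISRE-driven reporter mRNA in transfected HepG2 cells dosed for 24 h; gain or loss fitted relative to DMSO.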

Where a structure was tested more than once in an assay, its records may differ in their call. The source made the active and inactive calls. Rule for the calls: active = hit-call score of the fitted dose curve at least 0.9, where 1 is the maximum; inactive = score below 0.9.

Retinoic acid receptor alpha (Homo sapiens), sequence (P10276 whole entry, looked up): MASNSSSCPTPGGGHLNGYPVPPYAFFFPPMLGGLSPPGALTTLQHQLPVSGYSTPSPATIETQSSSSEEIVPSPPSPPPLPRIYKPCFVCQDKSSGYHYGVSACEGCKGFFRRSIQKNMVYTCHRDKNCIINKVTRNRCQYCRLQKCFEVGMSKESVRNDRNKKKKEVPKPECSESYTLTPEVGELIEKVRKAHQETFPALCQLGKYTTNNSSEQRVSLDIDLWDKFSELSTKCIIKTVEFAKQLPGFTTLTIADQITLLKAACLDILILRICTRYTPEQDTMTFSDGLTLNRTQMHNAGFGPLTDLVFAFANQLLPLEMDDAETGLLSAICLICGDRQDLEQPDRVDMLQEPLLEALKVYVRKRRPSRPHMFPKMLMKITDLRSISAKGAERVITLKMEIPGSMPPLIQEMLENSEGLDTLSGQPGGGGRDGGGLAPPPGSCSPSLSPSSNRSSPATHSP
Hepatocyte nuclear factor 3-beta (Homo sapiens), sequence (Q9Y261 whole entry, looked up, the tested form may be a part): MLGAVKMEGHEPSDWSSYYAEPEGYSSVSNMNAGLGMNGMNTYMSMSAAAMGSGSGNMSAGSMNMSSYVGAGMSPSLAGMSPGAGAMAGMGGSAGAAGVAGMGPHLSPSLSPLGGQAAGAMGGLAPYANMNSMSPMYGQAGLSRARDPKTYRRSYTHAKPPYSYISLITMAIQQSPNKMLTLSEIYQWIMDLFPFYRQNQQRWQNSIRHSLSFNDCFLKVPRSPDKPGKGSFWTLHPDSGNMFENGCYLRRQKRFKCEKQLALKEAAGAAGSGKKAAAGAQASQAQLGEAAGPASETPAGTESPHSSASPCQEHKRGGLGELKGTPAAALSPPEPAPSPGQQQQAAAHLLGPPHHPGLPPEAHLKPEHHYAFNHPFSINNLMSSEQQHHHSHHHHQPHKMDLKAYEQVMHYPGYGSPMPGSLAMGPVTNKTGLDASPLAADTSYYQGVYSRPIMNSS
Aryl hydrocarbon receptor (Homo sapiens), sequence (P35869 whole entry, looked up): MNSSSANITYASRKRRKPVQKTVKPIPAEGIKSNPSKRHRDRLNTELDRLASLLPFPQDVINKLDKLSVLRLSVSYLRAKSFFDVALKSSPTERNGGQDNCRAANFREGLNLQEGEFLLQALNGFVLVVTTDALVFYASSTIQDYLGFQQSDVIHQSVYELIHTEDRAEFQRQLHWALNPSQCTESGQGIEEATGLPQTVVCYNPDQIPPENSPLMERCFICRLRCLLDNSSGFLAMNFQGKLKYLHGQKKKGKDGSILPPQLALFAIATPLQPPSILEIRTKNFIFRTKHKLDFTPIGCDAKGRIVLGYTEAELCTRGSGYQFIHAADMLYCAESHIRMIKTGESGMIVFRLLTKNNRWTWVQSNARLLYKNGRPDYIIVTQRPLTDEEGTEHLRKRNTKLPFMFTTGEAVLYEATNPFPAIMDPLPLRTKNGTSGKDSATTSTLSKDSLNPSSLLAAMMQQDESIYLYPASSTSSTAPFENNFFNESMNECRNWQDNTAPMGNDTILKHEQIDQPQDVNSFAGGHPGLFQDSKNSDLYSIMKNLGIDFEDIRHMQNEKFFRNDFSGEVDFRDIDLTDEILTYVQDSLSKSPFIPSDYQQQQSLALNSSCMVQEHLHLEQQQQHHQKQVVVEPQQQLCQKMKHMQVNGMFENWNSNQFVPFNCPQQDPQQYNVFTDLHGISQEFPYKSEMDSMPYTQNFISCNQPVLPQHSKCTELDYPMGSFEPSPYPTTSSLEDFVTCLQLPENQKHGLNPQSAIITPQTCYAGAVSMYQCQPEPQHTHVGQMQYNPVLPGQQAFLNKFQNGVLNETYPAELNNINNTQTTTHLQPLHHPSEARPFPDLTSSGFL
Bile acid receptor (Homo sapiens), sequence (Q96RI1 whole entry, looked up): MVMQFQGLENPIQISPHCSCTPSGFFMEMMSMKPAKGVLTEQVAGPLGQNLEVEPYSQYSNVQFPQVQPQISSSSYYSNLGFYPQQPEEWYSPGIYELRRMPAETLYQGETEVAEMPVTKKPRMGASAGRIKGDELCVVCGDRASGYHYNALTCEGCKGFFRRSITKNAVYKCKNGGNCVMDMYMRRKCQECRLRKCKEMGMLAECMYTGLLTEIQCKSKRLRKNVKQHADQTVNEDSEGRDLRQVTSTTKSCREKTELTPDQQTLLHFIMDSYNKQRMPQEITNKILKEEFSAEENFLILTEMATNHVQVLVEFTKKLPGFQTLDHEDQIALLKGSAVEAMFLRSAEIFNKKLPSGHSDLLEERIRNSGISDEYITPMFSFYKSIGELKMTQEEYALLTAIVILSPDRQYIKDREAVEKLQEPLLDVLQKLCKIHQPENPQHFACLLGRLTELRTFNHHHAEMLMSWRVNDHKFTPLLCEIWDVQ

What is called AC50 is the midpoint of the concentration-response curve, whichever way the signal moves. Consider `CC1=CC(=O)c2ccccc2C1=O`, for which the call in [1], in [3], in experiment [4], in experiment [5], in [6] and in [7] was inactive. The outcome in [9], in [10], in [11], in experiment [12], in experiment [13] and in experiment [14] was inactive. Further, the compound was classed as inactive in experiment [15], in experiment [16], in [17], in experiment [18], in [19] and in experiment [20]. Also, the figures for the AC50 in [2] and in [8] were 1.4 µM (active) and 6.91 µM (active), respectively.
Consider `CC(C)C=O`, for which the AC50 in experiment [1] was 26.8 µM (active); in experiment [3], 61.2 µM (active). The compound was classed as inactive in experiment [1], in experiment [2], in experiment [3], in [4], in experiment [5] and in experiment [6]. For the same compound, the result in experiment [7], in [8], in [9], in experiment [10], in [11] and in experiment [13] was inactive. The compound was classed as inactive in experiment [14], in experiment [15], in experiment [16], in experiment [17], in [19] and in experiment [20].
On to `CC[N+](CC)(CC)Cc1ccccc1`, for which the compound was classed as inactive in [1], in [2], in experiment [3], in [4], in experiment [5] and in experiment [6]. Moreover, the compound was classed as inactive in [7], in experiment [8], in experiment [9], in experiment [10], in experiment [11] and in experiment [12]. Besides, the call in [13], in experiment [14], in experiment [15], in [16], in experiment [17] and in [18] was inactive. Also, the compound was called inactive in [19] and in [20].
